Assay results: PubChem BioAssay (NCI)
Values joined by “and” are separate entries in the source; they are usually repeats but may differ in a detail not shown here. Identical values can stand only once. This is part of a sample that, as a whole, favours compounds with a hit. Of some 83,000 tested, about 20% had one in any assay.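 Negative percent growth values reflect cell death: -40 means 40% of the cells present at the start died, and -100 means all died.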 Active and inactive are the calls of the source.

The compounds below were run on NCI-H460 lung (assay: NCI-60 one-dose screen, 48 h (100 = growth as untreated, 0 = no growth, -100 = all killed)). Details: 10 µM.
Method: Growth inhibition of the NCI-H460 human Non-Small Cell Lung tumor cell line is measured as a screen for anti-cancer activity. Cells are grown in 96 well plates and exposed to the test compound for 48 hours. Compounds are tested at a single concentration, which is 10^-5 M for most compounds. The reported endpoint is percent growth (GI% or GIPRCNT), where numbers from 0 - 100% represent growth inhibition, and numbers from -100% - 0 represent cell death. For example, a value of 40 represents 60% growth inhibition. A value of 0 means no net growth occurred over the course of the experiment. A value of -40 indicates 40% of cells at the beginning of the experiment died by the end of the experiment. A value of -100 means all cells are dead at the end of the experiment.
NCI-60 Human Tumor Cell Lines Screen was performed using the standard one-dose NCI protocol, which is described in more detail at https://dtp.cancer.gov/discovery_development/nci-60/default.htm.
Compounds with GIPRCNT values below 10 were considered active. Activity score was based on GIPRCNT using the following formula: […]
Score is 0 for GIPRCNT values of 100 or above, 50 for GIPRCNT values of 0, and 100 for GIPRCNT values of -100.

Compound | growth
CS/C(=C\c1ccc(C(=O)c2ccc(C)cc2)n1C)S(C)=O (stereo not given) | 96.8% (inactive)

Same assay, conditions: 10 µM unless noted

Compound | growth
COc1ccc(CCNC(=S)NN)cc1OC | 101% (inactive)
CCn1c2ccc(N(C)C)cc2c2cc(N(C)C)ccc21 | 99.8% (inactive)
COc1ccc(S(=O)(=O)c2ccc(F)cc2)cc1 | 114% (inactive)
CC(=O)Oc1cc(C)c(OC(C)=O)c(C)c1C | 105% (inactive)
COC(=O)c1ccccc1Cl | 106% (inactive)
CCC(C)NC(=O)c1ccccc1C (stereo not given) | 102% (inactive)
CC(=O)Nc1cscc1NC(C)=O | 101% (inactive)
COC(=O)CCOc1ccccc1 | 101% (inactive)
COCCNC(C)=O | 102% (inactive)
C/C=C/C(=O)OCCCCCCCCCCCC | 108% (inactive)
CCOc1ccc(/C=C\C(=O)O)cc1 | 109% (inactive)
COc1ccc(/C=C/C(=O)O)cc1OC | 103% (inactive)
CN(C)C(=S)N(C)C | 119% (inactive)
N#Cc1ccc(/C=C/C(=O)c2ccccc2)cc1 | 78.7% (inactive) and 106% (inactive)
CC(=O)Oc1cc(C(C)C)c(OCCN(C)C)cc1C | 115% (inactive) and 103% (inactive)
CS(=O)(=O)OCC1NC(=O)C(COS(C)(=O)=O)NC1=O (stereo not given) | 102% (inactive) and 95.9% (inactive)
COc1ccc([N+](=O)[O-])cc1OC | 102% (inactive) and 111% (inactive)
CC(=O)Nc1ccc2oc(=O)ccc2c1 | 109% (inactive)
COCCCNC1=C(C#N)C(=O)NC(c2cccs2)S1 (stereo not given) | 99.2% (inactive)

Compound | growth
N#Cc1c(N)nc2c(c(-c3ccc(Cl)cc3)nn2-c2ccccc2)c1C#N | 96.8% [100 µM] (inactive)
C(#CCN1CCOCC1)CCCN1CCOCC1 | 114% (inactive) and 111% (inactive)
O=[N+]([O-])c1cccc(N=Cc2ccccc2)c1 | 119% (inactive)
O=C(O)c1ccc2c3ccc(C(=O)O)c4c(C(=O)O)ccc(c5ccc(C(=O)O)c1c25)c43 | 96.5% (inactive)
O=C(c1ccncc1)c1c(Cc2ccccc2)ccc2ccccc12 | 89.8% (inactive)
CCCCCCC(C)CC1=C(O)c2ccccc2C(=O)C1=O (stereo not given) | 14.3% (inactive)
N#Cc1c[nH]n2ccnc12 | 119% (inactive)
CCCCOC1NC(=O)NC(=O)C1(F)C(=O)OCC (stereo not given) | 47.2% (inactive) and 25.6% (inactive)
Nc1nc(N)c2cc(S(=O)(=O)c3ccccc3)ccc2n1 | 18.3% (inactive) and 14.7% (inactive)
COc1cc(C2c3cc4c(cc3C(OC(=O)C[n+]3ccccc3)C3COC(=O)C23)OCO4)cc(OC)c1OC (stereo not given) | 4.91% (active)
COc1ccc(/C=N/Nc2nc3ccccc3s2)cc1 | 97.3% (inactive)
O=c1[nH]c(=S)[nH]n1C(=S)n1[nH]c(=S)[nH]c1=O | 103% (inactive)
CCc1ccccc1-n1[nH]c(C)c(C=N)c1=O | 109% (inactive)
CN(C)c1ccc(C(=N)c2ccc(N(C)C)cc2)cc1 | 9.11% (active) and 15.7% (inactive)
CC1=CC(=O)c2cccc(NC3=NCCO3)c21 | 107% (inactive)
COc1ccc(C(=O)C(O)c2ccc(OC)cc2)cc1 (stereo not given) | 104% (inactive) and 105% (inactive)
NNc1ncnc2cccc(Cl)c12 | 113% (inactive)
O=C(c1ccccc1)C1(Br)CCCCC1 | 105% (inactive)
Cc1ccc(C(=O)c2ccc(C)cc2)cc1 | 101% (inactive) and 105% (inactive)

Same assay, conditions: 100 µM

Compound | growth
CS/C(=C\c1ccc(C(=O)c2ccc(C)cc2)n1C)S(C)=O (stereo not given) | 91.4% (inactive)
